# From PubChem BioAssay (NCATS)
# Inconclusive results are not listed. Values without a mark were called inactive. Active and inactive are the calls of the source. Calls come from the whole dose curve; as a rule, active = well fitted inhibition curve with a large enough effect; inconclusive = small, poorly fitted or top-dose-only effect; inactive = no such curve, though single readings can be large or run the other way.
# Test: BET inhibitor-based combinations targeting novel dependencies in MECOM-rearranged (r) AML: MV-4-11 cell line (AID 2202233); note: nearly all actives have a fitted effect of over 45% in size
# Conditions: MV-4-11 AML viability, CellTiter-Glo luminescence, 48 h; series mostly up to 46 µM
# Description: Ecotropic viral insertion site 1 (EVI1) is located on chromosome 3q26.2 as part of the MECOM (MDS and EVI1 complex) locus. Under normal hematopoiesis, EVI1 is a regulator of hematopoietic stem cell maintenance and self-renewal and EVI1 levels decrease as the cells differentiate. In approximately 5-10% of de novo acute myeloid leukemia (AML) EVI1 is aberrantly expressed, including Chromosomal inv(3)(q21;q26.2) or t(3;3)(q21;q26.2) alterations (MECOM-r) that account for about 50% of AML with EVI1 overexpression 31. AMLs with high levels of EVI1 have a poor prognosis and an overall survival time averaging between 10-14 months. EVI1 overexpression confers resistance in leukemia cells, highlighting the need to develop new targeted therapies for EVI1 overexpressing AMLs. Here, we performed an unbiased chemical drug screening by evaluating the single agent activity of a collection of 2,480 oncology-focused, approved and investigational drugs (NCATS Mechanism Interrogation Plates, MIPE v5.0) against a panel of seven AML cell lines. These included four MECOM-r cell-lines (AML-191, AML-194, UCSD-AML1 and HNT-34) and three non-MECOM-r AMLs (MV4-11, OCI-AML3 and SET-2). Exploiting the mechanistic redundancy built in the library, we identified target-level sensitivities in MECOM-r AML cells and relative activity as compared to other AML subtypes.
# A collection of 2480 mechanistically annotated dugs (MIPE v5.0) was used to screen four 3q26.2 rearranged AML cell lines and three non-3q26.2 rearranged AML cell lines. This library purposely exploits redundancy by including multiple inhibitors of key onco-targets, while simultaneously encompassing mechanistic diversity, targeting more than 800 distinct mechanisms of action. Briefly, cells were seeded in 5 uL of growth media using a Multidrop Combi dispenser into 1536 well white polystyrene tissue culture treated plates (Corning) at a density of 500cells/well. For each cell-line, for each of the 2480 drugs in MIPE v5.0 library, an 11-point dose curve was generated via a 1536 pin-tool. Plates were incubated for 48 hr at standard incubator conditions, covered by a stainless steel gasketed lid to prevent evaporation. Cell viability was determined by luminescence based, Cell Titer Glo assay (Promega). In detail, 3 uL of Cell Titer Glo were added to each well and plates were incubated at room temperature for 15 min with a stainless-steel lid in place. Luminescence readings were taken using a Viewlux (PerkinElmer) with a 2 s exposure time per plate. Compound dose-response curves were normalized to DMSO and empty well controls on each plate. Quantitative drug activity data from dose-response curves was determined utilizing area Under the Curve (AUC) and Z-transformed AUC (Z-AUC, a mean-centering transformation applied to each individual cell-line screened).
# Potency is the fitted concentration of half-maximal effect.
Structure (SMILES),Potency,"viability, % of control"
O=C(Nc1ccnc(NC(=O)C2CC2)c1)c1c(Cl)cccc1Cl,4.68 µM (active),
NCC1CCN(c2nccc(-c3ccc4ccccc4c3)n2)CC1,4.17 µM (active),
Cc1ccc(C(=O)c2cc(O)c(O)c([N+](=O)[O-])c2)cc1,inactive,
COc1ccc(Cc2ccc(NC(N)=O)cc2)cc1-c1cccc(Cl)c1,inactive,
CC(C)NC(=O)N1CC[C@H](N=C2Nc3cc(F)ccc3N(CC(F)F)c3ccc(Cl)cc32)C1,,94.7% [at 8.46 µM]
CCc1nc(C(N)=O)c(Nc2ccc(N3CCC(N4CCN(C)CC4)CC3)c(OC)c2)nc1NC1CCOCC1,0.059 µM (active),
Cn1ccc2cc3c(cc21)CCN3C(=O)Nc1cccnc1,inactive,
Cn1nccc1Nc1nccc(-c2ccn([C@H](CO)c3ccc(Cl)c(F)c3)c(=O)c2)n1,16.6 µM (active),
O=C1c2ccccc2-[n+]2ccc3c([nH]c4ccccc43)c21,1.48 µM (active),
CO[C@@H](C)Cn1c(=O)n(C)c2cnc3ccc(-c4cncc(C(C)(C)O)c4)cc3c21,0.332 µM (active),
Nc1nc2ccc(OC(F)(F)F)cc2s1,23.5 µM (active),
CN(C)CCc1c[nH]c2ccc(CS(=O)(=O)N3CCCC3)cc12,inactive,
Cc1cc(Nc2ncc(Cl)c(Nc3ccccc3S(=O)(=O)C(C)C)n2)c(OC(C)C)cc1C1CCNCC1,4.68 µM (active),
CN1CCc2c(c3ccccc3n2Cc2ccc(C(=O)NO)cc2)C1,20.9 µM (active),
CCC(CC)CC1(C(=O)Nc2ccccc2SC(=O)C(C)C)CCCCC1,inactive,
Cc1ncc(NC(=O)c2ccc(CN3CCN(C)CC3)c(C(F)(F)F)c2)cc1Nc1nccc(-c2cccnc2)n1,3.32 µM (active),
CC1=C(C(=O)Nc2cc3cn[nH]c3cc2F)C(c2ccc(Cl)cc2F)N=C(c2ccnc(Cl)c2)N1 (stereo not given),5.9 µM (active),
CN(C)Cc1c(C(=O)NCCOc2ccc(C(=O)NO)cc2)oc2ccccc12,0.263 µM (active),
COc1ccccc1OCC(O)CN1CCN(CC(=O)Nc2c(C)cccc2C)CC1 (stereo not given),inactive,
COc1ccc([C@@H]2CNC(=O)C2)cc1OC1CCCC1,inactive,

Structure (SMILES),Potency,"viability, % of control"
Fc1ccc(CNc2ncnc3ccc(F)cc23)cc1,5.9 µM (active),
CCCC1OC2C[C@@H]3[C@H]4CCC5=CC(=O)C=C[C@]5(C)[C@H]4C(O)C[C@]3(C)[C@]2(C(=O)CO)O1 (stereo not given in full),20.9 µM (active),
CCC(=O)O[C@]1(C(=O)SCF)[C@H](C)C[C@H]2[C@@H]3C[C@H](F)C4=CC(=O)C=C[C@]4(C)[C@@]3(F)[C@@H](O)C[C@@]21C,inactive,
O=C(NCCCNc1nc(Nc2cccc(NC(=O)N3CCCC3)c2)ncc1I)c1cccs1,0.662 µM (active),
Cc1cc2c(F)c(Oc3ncnn4cc(OCC(C)OC(=O)C(C)N)c(C)c34)ccc2[nH]1 (stereo not given),11.8 µM (active),
S=C(NCc1ccc2c(c1)OCO2)N1CCN(c2ncnc3c2oc2ccccc23)CC1,16.6 µM (active),
Nc1ccc(-c2ccc3ncc4ccc(=O)n(-c5cccc(C(F)(F)F)c5)c4c3c2)cn1,0.0833 µM (active),
Nc1nc(-c2nn(Cc3ccccc3F)c3ncccc23)nc(N)c1N1CCOCC1,inactive,
c1cnc2cc3c(cc2n1)C1CNCC3C1,inactive,
NC(=O)N1CCC(CC(=O)N2CCC([C@H]3c4ncc(Br)cc4CCc4cc(Cl)cc(Br)c43)CC2)CC1,16.6 µM (active),
O=C(NCCCNC(=O)c1ccc[nH]c1=O)c1cc(-c2ccccc2)on1,8.33 µM (active),
COc1cccc2c1C(=O)c1c(O)c3c(c(O)c1C2=O)C[C@@](O)(C(=O)CO)C[C@@H]3O[C@H]1C[C@H](N)[C@H](O)[C@H](C)O1,0.0372 µM (active),
COC(c1ccccc1)(c1ccccc1)[C@H](Oc1nc(C)cc(C)n1)C(=O)O,inactive,
NC(=O)c1ccc(I)c([N+](=O)[O-])c1,16.6 µM (active),
Cc1cc(=O)oc2cc(O)ccc12,inactive,
C#CC[C@H](c1nc2cc(Cl)ccc2c(=O)n1Nc1ccccc1)N(CCCN)C(=O)c1cccc(Cl)c1F,1.05 µM (active),
CC1(C)CCC(c2ccc(Cl)cc2)=C(CN2CCN(c3ccc(C(=O)NS(=O)(=O)c4ccc(N[C@H](CCN5CCOCC5)CSc5ccccc5)c(S(=O)(=O)C(F)(F)F)c4)cc3)CC2)C1,0.332 µM (active),
CN1CCN(c2ccc(-c3cccc(CN4CCOCC4)c3)cc2NC(=O)c2c[nH]c(=O)cc2C(F)(F)F)CC1,12.9 µM (active),
C[C@@H](c1ncncc1F)[C@](O)(Cn1cncn1)c1ccc(F)cc1F,inactive,
COc1ccc(-n2c(SCCCN3C(=O)c4cccc5cccc(c45)C3=O)nnc2-c2ccncc2)cc1,inactive,
